# Measurements taken from PMC12820563, “FoxP3 forms a head-to-head dimer in vivo and stabilizes its multimerization on adjacent microsatellites”.
# Whole data set: some 16,000 sequences, median “rpm ratio (pull-down/input)” near 0.94, cut for the highest 2% near 1.7. Shown is part of a subset that was picked to be rich in the highest values.
# Target: T1, MBP-FoxP1dN (Mus musculus, UniProt P58462 326-579)
# T1 sequence: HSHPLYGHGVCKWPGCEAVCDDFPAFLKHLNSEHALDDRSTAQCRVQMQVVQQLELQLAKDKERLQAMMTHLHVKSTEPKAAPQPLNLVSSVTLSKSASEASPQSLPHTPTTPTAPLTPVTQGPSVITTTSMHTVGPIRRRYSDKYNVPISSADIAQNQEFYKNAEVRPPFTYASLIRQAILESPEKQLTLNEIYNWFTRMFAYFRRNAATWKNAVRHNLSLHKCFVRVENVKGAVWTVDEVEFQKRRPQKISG
# Assay: PD-seq (MBP pull-down with sequencing); 20 mM Tris-HCl pH 7.5, 100 mM NaCl, 1.5 mM MgCl2, 0.4 uM protein, 0.1 uM dsDNA library, 30 min, room temperature, amylose pull-down; high values mean tight binding
# Conditions: protein: recombinant; tags: His6-MBP; chain copies: 2; dsDNA, one strand shown
# Summary of the method: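 Mouse FoxP3 or FoxP1 fragment lacking the N-terminus, His6-MBP-tagged and expressed in E. coli, was incubated at 0.4 µM with 0.1 µM Klenow-filled degenerate double-stranded DNA library for 30 min at room temperature in Tris pH 7.5 buffer with NaCl and MgCl2. Complexes captured on amylose resin were washed three times and their DNA sequenced on Illumina. Binding is reads-per-million enrichment of pull-down over input, replicates pooled.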
row,Sequence,binding signal
1,GATGATTGTTCTCCCAGCTGATGAATTTCGTTATTCGAGTAAACAAATTTTCCTAATCTTTCTGTTCAAGCGCCATCTAC,1.01 RPM ratio (pull-down/input)
2,GATGATTGTTCTCCCAGCTGATGAATTTATGTTGTCGAGTAAACAAATTTTCCTAATCTTTCTGTTCAAGCGCCATCTAC,2.86 RPM ratio (pull-down/input)
3,GATGATTGTTCTCCCAGCTGATGAATTTATTTCTTCGAGTAAACAAATTTTCCTAATCTTTCTGTTCAAGCGCCATCTAC,1.29 RPM ratio (pull-down/input)
4,GATGATTGTTCTCCCAGCTGATGAATTATTGAGCTCGAGTAAACAAATTTTCCTAATCTTTCTGTTCAAGCGCCATCTAC,0.941 RPM ratio (pull-down/input)
5,GATGATTGTTCTCCCAGCTGATGAATTTACGTAATCGAGTAAACAAATTTTCCTAATCTTTCTGTTCAAGCGCCATCTAC,1.82 RPM ratio (pull-down/input)
6,GATGATTGTTCTCCCAGCTGATGAATTCGTCGTGTCGAGTAAACAAATTTTCCTAATCTTTCTGTTCAAGCGCCATCTAC,0.922 RPM ratio (pull-down/input)
7,GATGATTGTTCTCCCAGCTGATGAATTTCATCTATCGAGTAAACAAATTTTCCTAATCTTTCTGTTCAAGCGCCATCTAC,0.877 RPM ratio (pull-down/input)
8,GATGATTGTTCTCCCAGCTGATGAATTTCTTGATTCGAGTAAACAAATTTTCCTAATCTTTCTGTTCAAGCGCCATCTAC,1.01 RPM ratio (pull-down/input)
9,GATGATTGTTCTCCCAGCTGATGAATTTGATCCATCGAGTAAACAAATTTTCCTAATCTTTCTGTTCAAGCGCCATCTAC,0.928 RPM ratio (pull-down/input)
10,GATGATTGTTCTCCCAGCTGATGAATTAAACATATCGAGTAAACAAATTTTCCTAATCTTTCTGTTCAAGCGCCATCTAC,1.4 RPM ratio (pull-down/input)
11,GATGATTGTTCTCCCAGCTGATGAATTCCATTACTCGAGTAAACAAATTTTCCTAATCTTTCTGTTCAAGCGCCATCTAC,0.874 RPM ratio (pull-down/input)
12,GATGATTGTTCTCCCAGCTGATGAATTCTCTGGCTCGAGTAAACAAATTTTCCTAATCTTTCTGTTCAAGCGCCATCTAC,0.769 RPM ratio (pull-down/input)
13,GATGATTGTTCTCCCAGCTGATGAATTCCCGCTTTCGAGTAAACAAATTTTCCTAATCTTTCTGTTCAAGCGCCATCTAC,0.937 RPM ratio (pull-down/input)
14,GATGATTGTTCTCCCAGCTGATGAATTTGATATTTCGAGTAAACAAATTTTCCTAATCTTTCTGTTCAAGCGCCATCTAC,1.13 RPM ratio (pull-down/input)
15,GATGATTGTTCTCCCAGCTGATGAATTGAATTTATCGAGTAAACAAATTTTCCTAATCTTTCTGTTCAAGCGCCATCTAC,1.05 RPM ratio (pull-down/input)
16,GATGATTGTTCTCCCAGCTGATGAATTTTCCCTATCGAGTAAACAAATTTTCCTAATCTTTCTGTTCAAGCGCCATCTAC,0.937 RPM ratio (pull-down/input)
17,GATGATTGTTCTCCCAGCTGATGAATTTTTGGTTTCGAGTAAACAAATTTTCCTAATCTTTCTGTTCAAGCGCCATCTAC,0.984 RPM ratio (pull-down/input)
18,GATGATTGTTCTCCCAGCTGATGAATTACTTTGCTCGAGTAAACAAATTTTCCTAATCTTTCTGTTCAAGCGCCATCTAC,1.02 RPM ratio (pull-down/input)
19,GATGATTGTTCTCCCAGCTGATGAATTTTAGCGCTCGAGTAAACAAATTTTCCTAATCTTTCTGTTCAAGCGCCATCTAC,0.826 RPM ratio (pull-down/input)
20,GATGATTGTTCTCCCAGCTGATGAATTAATTATATCGAGTAAACAAATTTTCCTAATCTTTCTGTTCAAGCGCCATCTAC,1.11 RPM ratio (pull-down/input)
21,GATGATTGTTCTCCCAGCTGATGAATTCTATTGATCGAGTAAACAAATTTTCCTAATCTTTCTGTTCAAGCGCCATCTAC,2.09 RPM ratio (pull-down/input)
22,GATGATTGTTCTCCCAGCTGATGAATTATAAATATCGAGTAAACAAATTTTCCTAATCTTTCTGTTCAAGCGCCATCTAC,2.01 RPM ratio (pull-down/input)
23,GATGATTGTTCTCCCAGCTGATGAATTTCTTTCGTCGAGTAAACAAATTTTCCTAATCTTTCTGTTCAAGCGCCATCTAC,0.887 RPM ratio (pull-down/input)
24,GATGATTGTTCTCCCAGCTGATGAATTTTGTCTGTCGAGTAAACAAATTTTCCTAATCTTTCTGTTCAAGCGCCATCTAC,1.02 RPM ratio (pull-down/input)

row,Sequence,binding signal
1,GATGATTGTTCTCCCAGCTGATGAATTGTTTGATTCGAGTAAACAAATTTTCCTAATCTTTCTGTTCAAGCGCCATCTAC,1.33 RPM ratio (pull-down/input)
2,GATGATTGTTCTCCCAGCTGATGAATTTGGGTCTTCGAGTAAACAAATTTTCCTAATCTTTCTGTTCAAGCGCCATCTAC,0.904 RPM ratio (pull-down/input)
3,GATGATTGTTCTCCCAGCTGATGAATTTGATAGCTCGAGTAAACAAATTTTCCTAATCTTTCTGTTCAAGCGCCATCTAC,0.868 RPM ratio (pull-down/input)
4,GATGATTGTTCTCCCAGCTGATGAATTTTATGTGTCGAGTAAACAAATTTTCCTAATCTTTCTGTTCAAGCGCCATCTAC,1.13 RPM ratio (pull-down/input)
5,GATGATTGTTCTCCCAGCTGATGAATTTGAGCTCTCGAGTAAACAAATTTTCCTAATCTTTCTGTTCAAGCGCCATCTAC,0.775 RPM ratio (pull-down/input)
6,GATGATTGTTCTCCCAGCTGATGAATTGTTTGCTTCGAGTAAACAAATTTTCCTAATCTTTCTGTTCAAGCGCCATCTAC,2.2 RPM ratio (pull-down/input)
7,GATGATTGTTCTCCCAGCTGATGAATTTTTATCATCGAGTAAACAAATTTTCCTAATCTTTCTGTTCAAGCGCCATCTAC,1.36 RPM ratio (pull-down/input)
8,GATGATTGTTCTCCCAGCTGATGAATTTTTTTCCTCGAGTAAACAAATTTTCCTAATCTTTCTGTTCAAGCGCCATCTAC,0.754 RPM ratio (pull-down/input)
9,GATGATTGTTCTCCCAGCTGATGAATTCTTCACATCGAGTAAACAAATTTTCCTAATCTTTCTGTTCAAGCGCCATCTAC,1.08 RPM ratio (pull-down/input)
10,GATGATTGTTCTCCCAGCTGATGAATTGTCGCTGTCGAGTAAACAAATTTTCCTAATCTTTCTGTTCAAGCGCCATCTAC,1.02 RPM ratio (pull-down/input)
11,GATGATTGTTCTCCCAGCTGATGAATTGTTGGTGTCGAGTAAACAAATTTTCCTAATCTTTCTGTTCAAGCGCCATCTAC,1.8 RPM ratio (pull-down/input)
12,GATGATTGTTCTCCCAGCTGATGAATTAAATAAATCGAGTAAACAAATTTTCCTAATCTTTCTGTTCAAGCGCCATCTAC,1.49 RPM ratio (pull-down/input)
13,GATGATTGTTCTCCCAGCTGATGAATTATTTACCTCGAGTAAACAAATTTTCCTAATCTTTCTGTTCAAGCGCCATCTAC,1.86 RPM ratio (pull-down/input)
14,GATGATTGTTCTCCCAGCTGATGAATTCCCCAGGTCGAGTAAACAAATTTTCCTAATCTTTCTGTTCAAGCGCCATCTAC,0.743 RPM ratio (pull-down/input)
15,GATGATTGTTCTCCCAGCTGATGAATTCGGAGCATCGAGTAAACAAATTTTCCTAATCTTTCTGTTCAAGCGCCATCTAC,1 RPM ratio (pull-down/input)
16,GATGATTGTTCTCCCAGCTGATGAATTTTAGTTATCGAGTAAACAAATTTTCCTAATCTTTCTGTTCAAGCGCCATCTAC,1.18 RPM ratio (pull-down/input)
17,GATGATTGTTCTCCCAGCTGATGAATTTCTGTCTTCGAGTAAACAAATTTTCCTAATCTTTCTGTTCAAGCGCCATCTAC,0.89 RPM ratio (pull-down/input)
18,GATGATTGTTCTCCCAGCTGATGAATTTTCTTTGTCGAGTAAACAAATTTTCCTAATCTTTCTGTTCAAGCGCCATCTAC,1.11 RPM ratio (pull-down/input)
19,GATGATTGTTCTCCCAGCTGATGAATTTGCGTTGTCGAGTAAACAAATTTTCCTAATCTTTCTGTTCAAGCGCCATCTAC,1.29 RPM ratio (pull-down/input)
20,GATGATTGTTCTCCCAGCTGATGAATTGACATTATCGAGTAAACAAATTTTCCTAATCTTTCTGTTCAAGCGCCATCTAC,1.5 RPM ratio (pull-down/input)
21,GATGATTGTTCTCCCAGCTGATGAATTTGTTGTTTCGAGTAAACAAATTTTCCTAATCTTTCTGTTCAAGCGCCATCTAC,2.54 RPM ratio (pull-down/input)
22,GATGATTGTTCTCCCAGCTGATGAATTACTATAATCGAGTAAACAAATTTTCCTAATCTTTCTGTTCAAGCGCCATCTAC,1.27 RPM ratio (pull-down/input)
23,GATGATTGTTCTCCCAGCTGATGAATTGTTGCTCTCGAGTAAACAAATTTTCCTAATCTTTCTGTTCAAGCGCCATCTAC,1.39 RPM ratio (pull-down/input)
